From PubChem BioAssay (Tox21)
Where “and” joins values, the source holds several entries; their conditions need not be identical. Identical values can stand only once. Records with an inconclusive call do not appear. Some structures have more than one record in an assay (separate samples or runs), and their calls can disagree. Calls of active or inactive are those of the source. Calls come from the whole dose curve; as a rule, active = well fitted curve in the direction sought with a large enough effect in the repeat runs; inconclusive = weak or mixed curves; inactive = no such curve, though single readings can be large; an effect the other way counts as inactive or inconclusive.

The compounds below were run against Cytochrome P450 2C9 (Homo sapiens) (UniProt P11712) (assay: Cytochrome P450 Family 2 Subfamily C Member 9 (CYP2C9) small molecule antagonists: luciferase reporter qHTS assay (AID 1671198)). Conditions: P450-Glo CYP2C9 enzyme assay, luciferin luminescence; series mostly up to 115 µM; activity change, negative = inhibition: at the top concentration.
Procedure, shortened: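 P450-Glo proluciferin substrate with CYP2C9 enzyme; 10 min RT preincubation, then NADPH regeneration 1 h at 37C; luciferin detection reagent 20 min RT, luminescence in relative luminescence units.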
% is set by controls: 0 for no effect and ±100 for the full control effect.
Note: nearly all actives have a fitted effect of over 50% in size.

Cytochrome P450 2C9 (Homo sapiens), sequence (P11712 whole entry, looked up): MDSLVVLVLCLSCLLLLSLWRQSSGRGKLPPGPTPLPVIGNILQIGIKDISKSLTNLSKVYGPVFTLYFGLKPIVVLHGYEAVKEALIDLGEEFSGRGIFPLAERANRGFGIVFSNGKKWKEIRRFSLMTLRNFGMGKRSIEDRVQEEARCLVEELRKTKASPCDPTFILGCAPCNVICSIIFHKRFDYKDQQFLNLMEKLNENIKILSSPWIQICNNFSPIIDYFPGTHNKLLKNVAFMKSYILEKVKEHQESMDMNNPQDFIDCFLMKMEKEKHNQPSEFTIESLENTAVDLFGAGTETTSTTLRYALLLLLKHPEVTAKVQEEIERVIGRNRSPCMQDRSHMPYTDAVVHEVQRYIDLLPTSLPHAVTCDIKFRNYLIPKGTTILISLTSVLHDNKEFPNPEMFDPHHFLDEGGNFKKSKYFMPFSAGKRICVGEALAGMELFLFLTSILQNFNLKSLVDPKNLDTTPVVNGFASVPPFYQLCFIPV

Row | Structure (SMILES) | activity change, negative = inhibition
1 | C=C(C)C(=O)OCCCCCCCC(C)C | -18.7% (inactive)
2 | CCC(C)S (stereo unspecified) | -9.04% [at 4.07 µM] (inactive)
3 | O=c1cc(CO)occ1O | -5.72% [at 53 µM] (inactive)
4 | CN(C)CCCNCCCN(C)C | -3.26% (inactive)

What follows are compounds tested against Cytochrome P450 1A2 (Homo sapiens) (UniProt P05177) (assay: Cytochrome P450 Family 1 Subfamily A Member 2 (CYP1A2) small molecule antagonists: luciferase reporter qHTS assay (AID 1671199; note: potency is the fitted concentration of half-maximal effect)). Conditions: P450-Glo CYP1A2 enzyme, luciferin luminescence, 1 h; series mostly up to 53 µM; activity change, negative = inhibition: at the top concentration.
Procedure, shortened: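 P450-Glo CYP1A2, 1536-well qHTS: enzyme/proluciferin substrate + cpd (DMSO), 10 min RT; NADPH regen, 1 h RT; detection reagent, 20 min; luminescence, RLU.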

Cytochrome P450 1A2 (Homo sapiens), sequence (P05177 whole entry, looked up): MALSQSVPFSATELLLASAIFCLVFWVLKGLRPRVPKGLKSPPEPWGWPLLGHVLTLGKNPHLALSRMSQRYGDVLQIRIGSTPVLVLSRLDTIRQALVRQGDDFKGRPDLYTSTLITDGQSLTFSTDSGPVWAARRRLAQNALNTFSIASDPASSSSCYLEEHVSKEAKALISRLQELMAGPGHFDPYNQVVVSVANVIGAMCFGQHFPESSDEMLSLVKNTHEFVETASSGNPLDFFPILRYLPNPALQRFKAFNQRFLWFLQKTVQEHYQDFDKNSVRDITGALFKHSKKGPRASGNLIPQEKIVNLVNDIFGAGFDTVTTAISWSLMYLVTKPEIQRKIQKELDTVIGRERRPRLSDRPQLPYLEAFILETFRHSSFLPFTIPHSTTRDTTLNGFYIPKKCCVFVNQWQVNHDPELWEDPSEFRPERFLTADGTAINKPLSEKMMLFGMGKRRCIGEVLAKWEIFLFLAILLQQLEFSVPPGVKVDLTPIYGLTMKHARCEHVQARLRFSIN

Row | Structure (SMILES) | activity change, negative = inhibition | Potency
5 | CC(=O)N(CC(O)CO)c1c(I)c(C(=O)NCCO)c(I)c(C(=O)NCC(O)CO)c1I (stereo unspecified) | -5.2% (inactive) | 
6 | NC(=O)COCCN1CCN(C(c2ccccc2)c2ccc(Cl)cc2)CC1 (stereo unspecified) | -23.5% (inactive) | 
7 | C[C@H](NC(CCc1ccccc1)C(=O)O)C(=O)N1CCC[C@H]1C(=O)O (stereo partly specified) | -9.43% (inactive) | 
8 | OC[C@]1(O)OC[C@@H](O)[C@H](O)[C@@H]1O |  | inactive
9 | C=COCC1CCC(CO)CC1 (stereo unspecified) | -5.36% [at 115 µM] (inactive) | 
10 | CCc1ccc(O)c(OC)c1 |  | 31.7 µM (active)
11 | COC(=O)CC(C)=O | -15.1% [at 115 µM] (inactive) | 
12 | CCCCCCCCCCCCCCCCC |  | 12.6 µM (active)
13 | Nc1c[n+](N2CCOCC2)no1 | -5.27% (inactive) | 
14 | CC(C)(c1ccc(O)cc1)c1ccc(O)cc1 |  | inactive and 57.4 µM (active)
15 | COC(=O)NN | -20.6% [at 115 µM] (inactive) | 
16 | O=C1CCCCCCCCCCCN1 |  | 70.9 µM (active)
17 | O=C(O)c1ccccc1OP(=O)(O)O |  | 27.5 µM (active)
18 | O=C(c1ccccc1)C1CCCCC1 |  | 44.8 µM (active)
19 | NCCCNCCSP(=O)(O)O | -21.8% [at 10.5 µM] (inactive) | 
20 | CN1CCCC1 | -9.98% [at 115 µM] (inactive) | 
21 | CCOC(=O)c1ccc(C)cc1 | -13.1% [at 115 µM] (inactive) | 
22 | C=C[Si](OC(=C)C)(OC(=C)C)OC(=C)C | -18.7% [at 115 µM] (inactive) | 
23 | O=c1cc(CO)occ1O | -24.2% (inactive) | 
24 | CN(C)CCCNCCCN(C)C | -14.8% [at 115 µM] (inactive) | 

These compounds were tested against Voltage-gated inwardly rectifying potassium channel KCNH2 (Homo sapiens) (UniProt Q12809) (assay: Human Ether-a-go-go-Related Gene (hERG) channel small molecule antagonists: fluorescence cell-based qHTS assay (AID 1671200; note: potency is the fitted concentration of half-maximal effect;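 for activity change, negative = inhibition: hERG-expressing U2OS cells given a thallium stimulus after FluxOR II dye loading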)). Conditions: hERG-U2OS cells, FluxOR thallium flux fluorescence; series mostly up to 76.8 µM; activity change, negative = inhibition: at the top concentration.
Procedure, shortened: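 U2OS cells expressing the channel were plated at 1000 cells/well, incubated overnight at 37 C, then loaded with FluxOR II thallium-sensitive dye for 1 h at room temperature in the dark, with a further 10 min at room temperature before stimulation.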

Voltage-gated inwardly rectifying potassium channel KCNH2 (Homo sapiens), sequence (Q12809 whole entry, looked up): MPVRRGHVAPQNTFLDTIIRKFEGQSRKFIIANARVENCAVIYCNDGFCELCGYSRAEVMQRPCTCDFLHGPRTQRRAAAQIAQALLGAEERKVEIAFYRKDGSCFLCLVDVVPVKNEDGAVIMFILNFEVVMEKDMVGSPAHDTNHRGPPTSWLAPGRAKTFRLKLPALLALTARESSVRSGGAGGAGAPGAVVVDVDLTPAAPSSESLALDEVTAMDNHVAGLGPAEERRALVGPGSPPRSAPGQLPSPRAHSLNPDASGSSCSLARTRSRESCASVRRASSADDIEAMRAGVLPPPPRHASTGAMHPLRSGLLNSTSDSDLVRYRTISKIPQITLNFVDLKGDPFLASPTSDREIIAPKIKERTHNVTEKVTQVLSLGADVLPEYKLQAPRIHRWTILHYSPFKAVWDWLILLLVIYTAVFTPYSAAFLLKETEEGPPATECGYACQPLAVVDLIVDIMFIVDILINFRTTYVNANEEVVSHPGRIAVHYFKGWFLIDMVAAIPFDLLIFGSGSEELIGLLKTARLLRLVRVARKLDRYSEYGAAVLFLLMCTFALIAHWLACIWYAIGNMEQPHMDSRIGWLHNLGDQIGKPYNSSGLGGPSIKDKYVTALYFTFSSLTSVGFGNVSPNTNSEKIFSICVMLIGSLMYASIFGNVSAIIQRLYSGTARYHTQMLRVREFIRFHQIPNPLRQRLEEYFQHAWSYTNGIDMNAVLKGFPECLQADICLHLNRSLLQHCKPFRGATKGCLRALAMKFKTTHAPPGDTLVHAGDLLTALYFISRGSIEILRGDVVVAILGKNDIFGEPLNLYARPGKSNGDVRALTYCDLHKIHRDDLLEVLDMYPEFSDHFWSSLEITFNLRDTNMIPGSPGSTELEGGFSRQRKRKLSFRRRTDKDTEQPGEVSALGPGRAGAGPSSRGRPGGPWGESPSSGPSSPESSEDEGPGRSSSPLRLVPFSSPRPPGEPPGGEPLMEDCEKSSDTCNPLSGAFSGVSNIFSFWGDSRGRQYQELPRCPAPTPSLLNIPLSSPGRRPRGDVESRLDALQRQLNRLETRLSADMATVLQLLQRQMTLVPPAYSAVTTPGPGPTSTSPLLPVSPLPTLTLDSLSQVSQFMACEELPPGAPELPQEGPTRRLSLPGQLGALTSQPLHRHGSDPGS

Row | Structure (SMILES) | activity change, negative = inhibition | Potency
25 | CC(=O)N(CC(O)CO)c1c(I)c(C(=O)NCCO)c(I)c(C(=O)NCC(O)CO)c1I (stereo unspecified) | 0.355% [at 35.3 µM] (inactive) | 
26 | CCC(=O)OC(C)c1ccccc1 (stereo unspecified) | 0.451% (inactive) | 
27 | OC[C@]1(O)OC[C@@H](O)[C@H](O)[C@@H]1O |  | inactive
28 | CC1=CC(C)C(C=O)CC1 (stereo unspecified) | 1.86% (inactive) | 
29 | CCc1ccc(O)c(OC)c1 | 1.67% (inactive) | 
30 | CN1C(=O)N(C)C(O)C1O (stereo unspecified) | 18.3% (inactive) | 
31 | CC/C=C\CC/C=C/CO | -1.15% (inactive) | 
32 | O=C1CCCC(=O)C1 | 6.69% (inactive) | 
33 | Nc1c[n+](N2CCOCC2)no1 | 3.54% [at 35.3 µM] (inactive) | 
34 | CO[C@]12C[C@@H](COC(=O)c3cncc(Br)c3)CN(C)[C@@H]1Cc1cn(C)c3cccc2c13 |  | 1.07 µM (active)
35 | CC(C)(c1ccc(O)cc1)c1ccc(O)cc1 |  | inactive
36 | O=C1CCCCCCCCCCCN1 |  | inactive
37 | O=C(O)c1ccccc1OP(=O)(O)O | 7.65% [at 35.3 µM] (inactive) | 
38 | CCCCCCCCCCCCCC=O | -8.57% [at 6.97 µM] (inactive) | 
39 | O=C(c1ccccc1)C1CCCCC1 | -10.8% (inactive) | 
40 | O=C1CCCN1C1CCCCC1 | 2.14% (inactive) | 
41 | NCCCNCCSP(=O)(O)O | -1.01% [at 6.97 µM] (inactive) | 
42 | Cc1c(O)cccc1O | -0.348% (inactive) | 
43 | Cc1ccc(Cl)cc1Cl | 0.685% (inactive) | 
44 | CCC(C)C1CCCCC1=O (stereo unspecified) | 0.642% (inactive) | 
45 | CN1CCCC1 | 0.599% (inactive) | 
46 | COC(=O)c1cc(C(=O)OC)cc(S(=O)(=O)O)c1 | -5.37% (inactive) | 
47 | C=C[Si](OC(=C)C)(OC(=C)C)OC(=C)C | -5.41% (inactive) | 
48 | C=C(C)C(=O)OCCCCCCCC(C)C | -1.01% (inactive) | 
49 | CCC(C)S (stereo unspecified) | 1.71% [at 2.72 µM] (inactive) | 
50 | O=c1cc(CO)occ1O | 4.85% [at 35.3 µM] (inactive) | 

The compounds below were run against Cytochrome P450 3A4 (Homo sapiens) (UniProt P08684) (assay: Cytochrome P450 Family 3 Subfamily A Member 4 (CYP3A4) small molecule antagonists: luciferase reporter qHTS assay (AID 1671201; note: potency is the fitted concentration of half-maximal effect)). Conditions: P450-Glo CYP3A4 enzyme, luciferin luminescence, 1 h; series mostly up to 115 µM; activity change, negative = inhibition: at the top concentration.
Procedure, shortened: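 P450-Glo CYP3A4 system with proluciferin substrate; compounds preincubated 10 min RT with enzyme-substrate mix, then NADPH regeneration added for 1 h RT. Detection reagent 20 min, luminescence read as relative luminescence units.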

Cytochrome P450 3A4 (Homo sapiens), sequence (P08684 whole entry, looked up): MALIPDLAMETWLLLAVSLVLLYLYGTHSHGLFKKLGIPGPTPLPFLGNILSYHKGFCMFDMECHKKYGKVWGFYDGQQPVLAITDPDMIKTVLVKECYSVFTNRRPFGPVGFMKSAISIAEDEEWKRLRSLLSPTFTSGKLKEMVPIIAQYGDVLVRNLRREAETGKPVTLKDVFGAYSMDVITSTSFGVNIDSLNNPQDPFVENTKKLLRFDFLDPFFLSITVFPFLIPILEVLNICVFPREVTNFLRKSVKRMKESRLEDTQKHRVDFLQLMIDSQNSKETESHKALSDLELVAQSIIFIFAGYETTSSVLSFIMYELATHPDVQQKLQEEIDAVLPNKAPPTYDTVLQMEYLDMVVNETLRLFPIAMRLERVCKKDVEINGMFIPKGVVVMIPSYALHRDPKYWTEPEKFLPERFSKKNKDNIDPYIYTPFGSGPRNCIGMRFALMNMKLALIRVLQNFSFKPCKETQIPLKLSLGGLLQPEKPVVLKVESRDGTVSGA

Row | Structure (SMILES) | activity change, negative = inhibition | Potency
51 | CC(=O)CC(C)(C)C1CCCCC1 | 1.14% (inactive) | 
52 | C[C@H](NC(CCc1ccccc1)C(=O)O)C(=O)N1CCC[C@H]1C(=O)O (stereo partly specified) | 2.8% [at 52.9 µM] (inactive) | 
53 | CCC(=O)OC(C)c1ccccc1 (stereo unspecified) | 7.88% (inactive) | 
54 | OC[C@]1(O)OC[C@@H](O)[C@H](O)[C@@H]1O |  | inactive
55 | CCc1ccc(O)c(OC)c1 | -0.85% (inactive) | 
56 | CN1C(=O)N(C)C(O)C1O (stereo unspecified) | 8.69% (inactive) | 
57 | COC(=O)CC(C)=O | 6.68% (inactive) | 
58 | CC/C=C\CC/C=C/CO | 10.4% (inactive) | 
59 | CCCCCCCCCCCCCCCCC | 10.5% (inactive) | 
60 | O=C1CCCC(=O)C1 | 0.228% (inactive) | 
61 | Nc1c[n+](N2CCOCC2)no1 | 9.5% [at 52.9 µM] (inactive) | 
62 | O=C(O)c1ccccc1OP(=O)(O)O | 9.7% [at 52.9 µM] (inactive) | 
63 | CCCCCCCCCCCCCC=O | -19.9% [at 10.5 µM] (inactive) | 
64 | O=C(c1ccccc1)C1CCCCC1 | 82.5% (inactive) | 
65 | Cc1c(O)cccc1O |  | 32.5 µM (active)
66 | Cc1ccc(Cl)cc1Cl | -0.24% (inactive) | 
67 | CCC(C)C1CCCCC1=O (stereo unspecified) | 14% (inactive) | 
68 | CN1CCCC1 | 5.85% (inactive) | 
69 | C=C(C)C(=O)OCCCCCCCC(C)C | -4.31% (inactive) | 
70 | CCC(C)S (stereo unspecified) | 2.72% [at 4.07 µM] (inactive) | 
71 | O=c1cc(CO)occ1O | 11.7% [at 52.9 µM] (inactive) | 
